# Screens: PubChem BioAssay, National Center for Advancing Translational Sciences (NCATS)
# In the library only some 9.3% were active in any assay of this set; here they are far more common.
# VACV Venus inh = vaccinia inhibition (Venus reporter) | Vaccinia virus Venus reporter expression, fluorescence | Potency, µM (doses to about 36.5 µM), inactives show at the top dose activity change, negative = inhibition, usual class: inhibitors | 330,000 compounds, 0.46% hits | AID 720580; calls by dose curve; tested in A549 cells; note: potency is the fitted concentration of half-maximal effect; nearly all actives have a fitted effect of over 30% in size
# HCV inhibitor = blocks hepatitis C virus; Huh7.5.1 HCVcc-Cre infection, luciferase reporter, 44 h; Potency, µM (titrated, usually from 41.8 µM), for inactives: top-dose activity change, negative = inhibition, usual class: inhibitors; 340,000 compounds, 3.4% hits; AID 651820; note: potency is the fitted concentration of half-maximal effect
#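 Seed cells (1,000/well) for 4 h; treat with compound and infect with HCVcc-Cre, moi about 0.5. Incubate 44 h, then detect luciferase activity.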
# Vaccinia mCherry = inhibitors of vaccinia virus infection (mCherry reporter signal). Potency, µM (series often up to 36.5 µM), for inactives: at the top dose activity change, negative = inhibition, hits mostly inhibitors. 310,000 compounds, 0.63% hits. Vaccinia virus mCherry reporter infection, fluorescence. AID 720579; calls by dose curve; tested in A549 cells; note: potency is the fitted concentration of half-maximal effect; nearly all actives have a fitted effect of over 35% in size
# HCMV antiviral = human cytomegalovirus inhibition. HFF cells, HCMV-luciferase reporter, 72 h; stronger effect = lower value. activity change, negative = inhibition, % at 57.5 µM. 410,000 compounds, 4.5% hits. AID 1259415; in the data active = activity change below about -60%; inconclusive = no clear call, values can overlap the other calls; inactive = above about -39%
#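 Screen run at 2 compound doses on HFFs infected with reporter HCMV, MOI 1 PFU/cell. Luciferase activity from cell lysates at 72 h post infection gave inhibition relative to buffer-only and Salinomycin wells.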
# FMDV antiviral = foot and mouth disease virus antiviral activity | AID 1159524 | 410,000 compounds, 1.2% hits | Potency, µM (doses to about 57.9 µM), for inactives: top-dose activity change, negative = inhibition, most hits filed as inhibitors | FMDV antiviral cell-based qHTS; calls by dose curve; tested in HEK293T cells; note: read-out not given here; potency is the fitted concentration of half-maximal effect; nearly all actives have a fitted effect of over 45% in size
# Sm TGR block = inhibitors of Schistosoma mansoni thioredoxin glutathione reductase; purified TGR, DTNB reduction, TNB absorbance 405 nm; Potency, µM (highest dose often 114 µM), for the others: at the top dose activity change, negative = inhibition, actives largely listed as inhibitors; 360,000 compounds, 3% hits; AID 485364; note: potency is the fitted concentration of half-maximal effect; nearly all actives have a fitted effect of over 60% in size
#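 Kinetic colorimetric format: TGR-catalysed, NADPH-driven DTNB reduction monitored via TNB absorbance. Enzyme dispensed at 20 nM; compound exposure 15 min at room temperature before reaction start.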
# Numbers without * were called inactive; i = inactive; u = inconclusive; x = no result given; + = active, no number. Unless noted, calls come from the whole dose curve; as a rule, active = well fitted curve in the direction sought with a large enough effect; inconclusive = small, poorly fitted or top-dose-only effect, or another doubt; inactive = no such curve, though single readings can be large; an effect the other way counts as inactive or inconclusive. % is set by controls: 0 for no effect and ±100 for the full control effect.
SMILES,VACV Venus inh,HCV inhibitor,Vaccinia mCherry,HCMV antiviral,FMDV antiviral,Sm TGR block
Cc1noc(C)c1C(=O)OCC(=O)NC(=O)c1ccc(C(C)(C)C)cc1,-4.6%,x,-7.9%,-2.1,0.0%,x
COc1cccc(C(=O)OCC(=O)N2CCC(Cc3ccccc3)CC2)c1OC,x,-24.2%,x,28.0,u,x
COc1ccc2[nH]c3nc(SC(C)C)nnc3c2c1,-8.9%,-18.9%,-14.2%,-20.7,12.6µM*,3.9%
Cc1ccc(NC(=S)NCC23C=CC(O2)C2C(=O)N(c4ccc(C)cc4)C(=O)C23)cc1 (stereo not given),0.1%,-13.8%,-2.1%,26.9,12.9%,5.01µM*
CC1CCN(S(=O)(=O)c2ccc3[nH]ccc3c2)CC1,-13.0%,x,-14.4%,-93.7*,46.7%,1.6%
Cc1c(-c2ccccc2)c(-c2ccc(OCCN(C)C)cc2)n2ccccc12,-1.3%,u,i,-73.8*,-2.2%,x
Cc1cccc(C(=O)NC(C)C(=O)NC(c2nc3ccccc3[nH]2)C(C)C)c1 (stereo not given),x,8.2%,x,5.8,-5.2%,2.5%
CCOc1ccccc1NC(=S)Nc1ccc(S(N)(=O)=O)cc1,-20.9%,3.9%,-13.9%,-24.2,-1.6%,14.1µM*
CC(=O)Oc1ccc(C(=O)[C@H]2[C@H]3C(=O)N(c4ccc(C)cc4)C(=O)[C@H]3[C@@H]3C=CC=NN32)cc1,-1.8%,16.9%,0.2%,144.5,0.0%,u
O=C(CN1CCCc2ccccc21)NC(=O)NCc1ccco1,x,19.5%,x,30.5,-4.0%,-30.7%
COc1ccccc1NC(=S)N1CCC(NC(=O)NC23CC4CC(CC(C4)C2)C3)CC1,-29.2%,-9.2%,u,u,x,-2.8%
Cn1cc(CN2CCN(c3cnccn3)CC2)c(-c2cccc(Cl)c2)n1,-8.4%,6.2%,-0.3%,-34.6,-1.7%,-34.1%
OC(CN(c1ccccc1)c1ccccc1)Cn1cnc2ccccc21 (stereo not given),u,u,x,u,31.6µM*,2.3%
CCOC(=O)/C=C/[C@H](CC(C)C)NC(=O)C(F)(F)F,x,x,x,-18.7,x,x
NC(=S)N=Nc1c(O)[nH]c2ccc(F)cc12,3.55µM*,-1.3%,5.01µM*,-21.0,-3.9%,-16.9%
CCN(CC)S(=O)(=O)c1ccc(OC)c(NC(=O)CCS(=O)(=O)Cc2ccccc2)c1,-13.0%,-2.1%,-19.0%,-69.0*,-12.1%,-1.3%
CSc1nc(N(CCO)CCO)c2sc3nc(-c4ccco4)c4c(c3c2n1)CCC4,u,6.31µM*,-19.7%,-6.1,-29.0%,2.51µM*
CC(C)CNC(=S)N1CCN(c2nc(-c3ccc(Cl)cc3)cs2)CC1,-25.9%,11.2µM*,u,u,-29.2%,5.1%
CCN(CC)C(=O)Cn1c(=O)c2ccccc2n2c(=S)sc(-c3cccc(C)c3)c12,-19.1%,0.562µM*,i,-31.3,-14.9%,-12.5%
Cc1ccnc(NCc2ccccc2O)c1,-14.7%,1.7%,i,-13.9,16.8%,-6.4%
COc1cc(/C=C/C(=O)c2cccc([N+](=O)[O-])c2)cc(OC)c1OC,-21.0%,11.2µM*,i,-24.4,28.2µM*,-29.2%
Cn1nc2c3ccccc3n(Cc3ccccc3)c2nc1=S,-0.8%,4.5%,1.1%,12.7,12.4%,16.5%
CCOc1cc(/C=N/NC(=O)c2ccc(CN3CCOCC3)cc2)ccc1OCc1ccccc1,-12.2%,u,i,-72.7*,22.4µM*,-6.2%
COc1ccc(Br)cc1C1Nc2cccc3cccc(c23)N1,x,7.9%,x,9.1,-7.5%,u
COc1cc(NC(=O)CNC(=O)Cn2ccc3ccccc3c2=O)cc(OC)c1OC,3.4%,-20.6%,-2.0%,-4.8,u,u
COc1ccc(N/C=C2\CCOC2=O)cc1,x,16.5%,x,3.9,28.2%,-10.7%
CC(C)N(C(=O)[C@H]1C[C@H](CC(=O)NCC23CC4CC(CC(C4)C2)C3)C(=O)N2CCc3c([nH]c4cc(CCC(=O)N(C)C)ccc34)[C@]12C)C(C)C,-26.9%,20.6%,-15.1%,-8.6,u,x
COc1ccc(-n2c(COc3ccc(C)cc3)nnc2SCc2ccc(C#N)cc2)cc1,x,22.4µM*,x,-13.2,-25.2%,9.5%
Cc1cc(C)c2c(CC(=O)NC3CCS(=O)(=O)C3)coc2c1 (stereo not given),x,-3.1%,x,+,-14.5%,-8.8%
